Test results from PubChem BioAssay (EPA / NIEHS).
“And” between values parts separate entries of the source, which are not always exact repeats. Equal values may be shown once. Results filed as inconclusive are left out. A structure can be active in one record and inactive in another. The source made the active and inactive calls. Rule for the calls, unless noted: active = hit-call score of the fitted dose curve at least 0.9, where 1 is the maximum; inactive = score below 0.9.

Tests used:
[1] = read-out: Tumor necrosis factor (Homo sapiens) (UniProt P01375); test: BSK_LPS_TNFa: BioMAP Diversity Plus: LPS Assay for Tumour Necrosis Factor alpha (TNFa) Biomarker Activity (AID 2283085); conditions: primary human HUVEC with PBMC; actives raise or lower the signal
In short: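 Read-out is ELISA of TNFa in primary human endothelial cell–PBMC co-cultures at 24 h after compound. Activity in either direction was fitted against DMSO.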

[2] = read-out: CD38, CD38 (gene 952); test: BSK_SAg_CD38: BioMAP Diversity Plus: SAg Assay for CD38 Biomarker Activity (AID 2283087); conditions: primary human HUVEC with PBMC; actives raise or lower the signal
In short: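 Human HUVEC plus PBMC co-culture stimulated with superantigen; CD38 measured by ELISA 24 h after chemical dosing. Fluorescence read-out, bidirectional fit against DMSO; cytotoxicity tracked in parallel by SRB and Alamar Blue.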

[3] = read-out: Monocyte Chemoattractant Protein-1 (MCP1), CCL2 (gene 6347); test: BSK_SAg_MCP1: BioMAP Diversity Plus: SAg Assay for Monocyte Chemoattractant Protein-1 (MCP1) Biomarker Activity (AID 2283090); conditions: primary human HUVEC with PBMC; actives raise or lower the signal
In short: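 MCP-1 levels in the endothelial–PBMC SAg co-culture were quantified by ELISA at 24 h post-dosing; both increases and decreases versus DMSO scored. Cytotoxicity monitored by SRB total protein in parallel cultures.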

[4] = read-out: E-selectin (Homo sapiens) (UniProt P16581); test: BSK_SAg_Eselectin: BioMAP Diversity Plus: SAg Assay for Eselectin Biomarker Activity (AID 2283091); conditions: primary human HUVEC with PBMC; actives raise or lower the signal
In short: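 E-selectin ELISA readout at 24 h post-dosing in human umbilical vein endothelial cell/PBMC co-culture; gain or loss of signal fitted relative to DMSO baseline.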

[5] = read-out: Monokine induced gamma interferon (MIG), CXCL9 (gene 4283); test: BSK_SAg_MIG: BioMAP Diversity Plus: SAg Assay for Monokine induced gamma interferon (MIG) Biomarker Activity (AID 2283092); conditions: primary human HUVEC with PBMC; actives raise or lower the signal
In short: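 Values reflect bidirectional fitting of ELISA-measured MIG against DMSO vehicle, taken 24 h after dosing of a co-culture of human umbilical vein endothelial cells and peripheral blood mononuclear cells.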

[6] = read-out: Interleukin-8 (IL8), CXCL8 (gene 3576); test: BSK_SAg_IL8: BioMAP Diversity Plus: SAg Assay for Interleukin-8 (IL8) Biomarker Activity (AID 2283094); conditions: primary human HUVEC with PBMC; actives raise or lower the signal
In short: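 ELISA read-out of IL-8 in a primary human vascular co-culture (umbilical vein endothelium plus PBMC), taken 24 h after compound addition. Values derive from bidirectional fits against DMSO negative controls.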

[7] = BSK_SAg_Proliferation: Cell Proliferation Assessment in the BioMAP Diversity Plus: SAg Assay (AID 2283095); conditions: primary human HUVEC with PBMC;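 note: relative cell number as total protein by SRB absorbance in sub-confluent culture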
In short: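 Cells (endothelium plus PBMC, human primary) were dosed with chemical, cultured 96 h, fixed in 10% TCA and stained with 0.1% SRB. Absorbance at 560 nm gave relative protein, fitted bidirectionally relative to DMSO.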

[8] = read-out: Interferon-inducible T-cell alpha chemoattractant (ITAC), CXCL11 (gene 6373); test: BSK_hDFCGF_ITAC: BioMAP Diversity Plus: hDFCGF Assay for Interferon-inducible T-cell alpha chemoattractant (ITAC) Biomarker Activity (AID 2284251); conditions: primary human foreskin fibroblasts
In short: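 Primary human foreskin fibroblasts (hDFCGF system) treated for 24 h; I-TAC quantified by ELISA. Gain-direction fitting versus DMSO; parallel SRB staining of total protein flagged overt cytotoxicity.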

[9] = read-out: Intercellular Adhesion Molecule 1 (ICAM1), ICAM1 (gene 3383); test: BSK_BE3C_ICAM1: BioMAP Diversity Plus: BE3C Assay for Intercellular Adhesion Molecule 1 (ICAM1) Biomarker Activity (AID 2284278); conditions: primary human bronchial epithelial cells
In short: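 Human primary bronchial epithelial cultures; compound added; 24 h incubation; cell-surface ICAM-1 measured by ELISA; signal increase fitted relative to DMSO negative control.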

[10] = read-out: Epidermal growth factor receptor (EGFR), EGFR (gene 1956); test: BSK_BE3C_EGFR: BioMAP Diversity Plus: BE3C Assay for Epidermal growth factor receptor (EGFR) Biomarker Activity (AID 2284281); conditions: primary human bronchial epithelial cells
In short: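 Human primary bronchial epithelial cells (BE3C system) dosed with chemicals; EGFR measured by ELISA at 24 h, fitted in the positive direction relative to DMSO. Cytotoxicity tracked in parallel cultures by SRB total-protein staining.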

[11] = read-out: KRT18 (gene 3875); test: BSK_BE3C_Keratin818: BioMAP Diversity Plus: BE3C Assay for Keratin 818 Biomarker Activity (AID 2284282); conditions: primary human bronchial epithelial cells
In short: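 Chemicals are added to human lung bronchial epithelial primary cells (BE3C system) and incubated 24 h. Keratin 8/18 is then measured by ELISA, with parallel SRB total-protein staining gauging overt cytotoxicity.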

[12] = read-out: Matrix Metallopeptidase 9 (MMP9), MMP9 (gene 4318); test: BSK_BE3C_MMP9: BioMAP Diversity Plus: BE3C Assay for Matrix Metallopeptidase 9 (MMP9) Biomarker Activity (AID 2284283); conditions: primary human bronchial epithelial cells
In short: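 ELISA read-out of MMP-9 after 24 h compound exposure of human lung bronchial epithelial primary cells (BE3C). Fit in gain direction vs DMSO negative control; total protein by SRB in parallel cultures flagged overt cytotoxicity.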

[13] = read-out: TIMP metallopeptidase inhibitor 2 (TIMP2), TIMP2 (gene 7077); test: BSK_hDFCGF_TIMP2: BioMAP Diversity Plus: hDFCGF Assay for TIMP metallopeptidase inhibitor 2 (TIMP2) Biomarker Activity (AID 2284289); conditions: primary human foreskin fibroblasts
In short: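 Primary human foreskin fibroblasts in the hDFCGF system, dosed for 24 h; TIMP-2 level measured by ELISA, fitted in the positive direction against DMSO; cytotoxicity checked in parallel by sulforhodamine B total protein staining.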

[14] = read-out: Thrombomodulin, THBD (gene 7056); test: BSK_LPS_Thrombomodulin: BioMAP Diversity Plus: LPS Assay for Thrombomodulin Biomarker Activity (AID 2284296); conditions: primary human HUVEC with PBMC
In short: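 Human umbilical vein endothelial cells co-cultured with PBMC and stimulated with LPS; cell-surface thrombomodulin measured by ELISA 24 hours after compound. Gain or loss versus DMSO; cytotoxicity checked by SRB staining in parallel cultures.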

[15] = read-out: CD69, CD69 (gene 969); test: BSK_LPS_CD69: BioMAP Diversity Plus: LPS Assay for CD69 Biomarker Activity (AID 2284303); conditions: primary human HUVEC with PBMC
In short: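 Human umbilical vein endothelial cells co-cultured with PBMC under LPS stimulation, chemical exposure 24 h; cell-surface CD69 measured by ELISA and fitted in the positive direction versus DMSO.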

[16] = molecular target: Hepatocyte nuclear factor 4-alpha (Homo sapiens) (UniProt P41235); test: ATG_HNF4a_TRANS: Attagene TRANS-FACTORIAL HepG2 Assay for human Hepatocyte Nuclear Factor 4 alpha (HNF4a) (AID 2282982; active = hit-call score of the fitted dose curve at least 0.9, where 1 is the maximum); conditions: HepG2 HNF4a transactivation reporter, mRNA readout
Chain of Hepatocyte nuclear factor 4-alpha (Homo sapiens) (P41235 whole entry, looked up, the tested form may be a part): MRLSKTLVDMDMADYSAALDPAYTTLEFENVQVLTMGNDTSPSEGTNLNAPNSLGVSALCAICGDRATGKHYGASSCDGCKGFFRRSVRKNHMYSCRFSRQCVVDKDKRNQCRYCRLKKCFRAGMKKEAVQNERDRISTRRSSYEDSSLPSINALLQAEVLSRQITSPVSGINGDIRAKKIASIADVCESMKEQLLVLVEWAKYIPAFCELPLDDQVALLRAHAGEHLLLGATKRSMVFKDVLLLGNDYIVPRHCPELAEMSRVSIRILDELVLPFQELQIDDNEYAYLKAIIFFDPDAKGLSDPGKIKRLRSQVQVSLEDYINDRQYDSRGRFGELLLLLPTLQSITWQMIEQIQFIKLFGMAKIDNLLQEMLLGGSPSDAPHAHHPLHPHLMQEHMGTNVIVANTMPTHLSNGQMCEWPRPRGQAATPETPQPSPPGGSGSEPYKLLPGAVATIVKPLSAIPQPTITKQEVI
In short: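 HepG2 cells transiently transfected with HNF4a-Gal4 chimera and GAL4-UAS reporter units, dosed for 24 h. Reporter mRNA measured by RT-PCR, fluorescent primer extension and capillary electrophoresis; gain-of-signal fitted relative to DMSO.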

[17] = molecular target: human Retinoid X Receptor beta (RXRb), RXRB (gene 6257) (UniProt P28702); test: ATG_RXRb_TRANS: Attagene TRANS-FACTORIAL HepG2 Assay for human Retinoid X Receptor beta (RXRb) (AID 2283013; active = hit-call score of the fitted dose curve at least 0.9, where 1 is the maximum)
Chain of human Retinoid X Receptor beta (RXRb), RXRB (gene 6257) (P28702 whole entry, looked up, the tested form may be a part): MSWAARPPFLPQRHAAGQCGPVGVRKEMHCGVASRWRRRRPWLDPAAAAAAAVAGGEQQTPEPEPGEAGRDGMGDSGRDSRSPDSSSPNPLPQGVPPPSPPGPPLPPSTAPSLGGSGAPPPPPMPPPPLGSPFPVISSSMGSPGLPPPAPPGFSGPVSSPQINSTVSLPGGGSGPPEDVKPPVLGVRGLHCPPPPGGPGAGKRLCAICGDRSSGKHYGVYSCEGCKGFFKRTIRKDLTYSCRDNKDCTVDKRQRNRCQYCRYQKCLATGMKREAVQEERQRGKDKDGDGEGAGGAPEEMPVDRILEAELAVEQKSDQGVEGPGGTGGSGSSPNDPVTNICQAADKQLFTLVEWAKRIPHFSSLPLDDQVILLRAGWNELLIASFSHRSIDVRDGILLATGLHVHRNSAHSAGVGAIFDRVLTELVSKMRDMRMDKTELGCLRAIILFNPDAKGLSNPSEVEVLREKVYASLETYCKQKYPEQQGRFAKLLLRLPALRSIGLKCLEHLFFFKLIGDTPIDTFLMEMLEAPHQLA
In short: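 Transfect HepG2 with GAL4-UAS multi-reporter constructs (chimeric NR-Gal4, TRANS format); dose compound 24 h; isolate RNA, RT-PCR, FAM primer extension, HpaI digest; quantify by capillary electrophoresis; positive direction vs DMSO.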

[18] = molecular target: human Vitamin D Receptor (VDR), VDR (gene 7421) (UniProt P11473); test: ATG_VDR_TRANS: Attagene TRANS-FACTORIAL HepG2 Assay for human Vitamin D Receptor (VDR) (AID 2283022; active = hit-call score of the fitted dose curve at least 0.9, where 1 is the maximum)
Chain of human Vitamin D Receptor (VDR), VDR (gene 7421) (P11473 whole entry, looked up, the tested form may be a part): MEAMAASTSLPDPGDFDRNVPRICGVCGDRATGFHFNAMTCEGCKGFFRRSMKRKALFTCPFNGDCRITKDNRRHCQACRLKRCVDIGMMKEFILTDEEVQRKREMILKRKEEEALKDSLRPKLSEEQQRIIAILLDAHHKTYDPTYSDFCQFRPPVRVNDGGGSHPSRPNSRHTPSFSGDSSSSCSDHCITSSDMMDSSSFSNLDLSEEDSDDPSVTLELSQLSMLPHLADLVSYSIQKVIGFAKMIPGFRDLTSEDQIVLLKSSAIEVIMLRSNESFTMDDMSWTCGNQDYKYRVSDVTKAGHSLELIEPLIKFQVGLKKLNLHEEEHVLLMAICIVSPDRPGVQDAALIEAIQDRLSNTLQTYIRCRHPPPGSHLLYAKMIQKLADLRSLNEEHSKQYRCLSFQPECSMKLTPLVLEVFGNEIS
In short: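 RT-PCR/capillary electrophoresis read-out of reporter mRNA induction in transiently transfected HepG2; 24 h dosing; chimeric NR-Gal4 (TRANS format); gain-of-signal fit against DMSO baseline.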

[19] = molecular target: Signal transducer and activator of transcription 3 (Homo sapiens) (UniProt P40763); test: ATG_STAT3_CIS: Attagene CIS-FACTORIAL HepG2 Assay for human Signal Transducer and Activator of Transcription 3 (STAT3) (AID 2282963); conditions: HepG2, Attagene cis-factorial STAT3 reporter transcription; actives raise or lower the signal
Chain of Signal transducer and activator of transcription 3 (Homo sapiens) (P40763 whole entry, looked up): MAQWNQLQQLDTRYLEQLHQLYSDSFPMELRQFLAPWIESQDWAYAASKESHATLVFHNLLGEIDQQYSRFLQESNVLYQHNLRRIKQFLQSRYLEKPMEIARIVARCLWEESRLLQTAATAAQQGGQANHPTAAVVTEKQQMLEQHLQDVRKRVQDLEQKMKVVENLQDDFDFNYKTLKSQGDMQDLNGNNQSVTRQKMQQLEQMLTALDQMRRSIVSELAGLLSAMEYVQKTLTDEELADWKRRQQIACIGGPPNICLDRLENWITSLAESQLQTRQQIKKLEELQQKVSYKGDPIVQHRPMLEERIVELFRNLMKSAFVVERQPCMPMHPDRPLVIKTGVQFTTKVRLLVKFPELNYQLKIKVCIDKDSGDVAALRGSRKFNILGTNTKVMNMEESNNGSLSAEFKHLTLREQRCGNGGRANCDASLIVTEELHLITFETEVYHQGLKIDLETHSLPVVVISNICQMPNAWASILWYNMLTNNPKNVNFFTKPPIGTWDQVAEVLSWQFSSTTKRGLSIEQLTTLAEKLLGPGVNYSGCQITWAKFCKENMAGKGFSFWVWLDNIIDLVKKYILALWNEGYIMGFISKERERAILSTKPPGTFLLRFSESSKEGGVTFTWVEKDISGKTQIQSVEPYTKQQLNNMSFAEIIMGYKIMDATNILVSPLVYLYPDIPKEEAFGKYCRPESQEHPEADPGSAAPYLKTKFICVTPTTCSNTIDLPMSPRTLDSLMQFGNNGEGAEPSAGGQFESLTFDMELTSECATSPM
In short: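 HepG2 cells transiently transfected with multiple cis-element-driven reporter units report endogenous transcription factor activity. After 24 h compound exposure, reporter mRNA is measured by RT-PCR, 6-FAM labelling, HpaI digestion and capillary electrophoresis. Fitted bidirectionally versus DMSO.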

[20] = molecular target: Retinoic acid receptor RXR-alpha (Homo sapiens) (UniProt P19793); test: ATG_RXRa_TRANS: Attagene TRANS-FACTORIAL HepG2 Assay for human Retinoid X Receptor alpha (RXRa) (AID 2283012; active = hit-call score of the fitted dose curve at least 0.9, where 1 is the maximum)
Chain of Retinoic acid receptor RXR-alpha (Homo sapiens) (P19793 whole entry, looked up, the tested form may be a part): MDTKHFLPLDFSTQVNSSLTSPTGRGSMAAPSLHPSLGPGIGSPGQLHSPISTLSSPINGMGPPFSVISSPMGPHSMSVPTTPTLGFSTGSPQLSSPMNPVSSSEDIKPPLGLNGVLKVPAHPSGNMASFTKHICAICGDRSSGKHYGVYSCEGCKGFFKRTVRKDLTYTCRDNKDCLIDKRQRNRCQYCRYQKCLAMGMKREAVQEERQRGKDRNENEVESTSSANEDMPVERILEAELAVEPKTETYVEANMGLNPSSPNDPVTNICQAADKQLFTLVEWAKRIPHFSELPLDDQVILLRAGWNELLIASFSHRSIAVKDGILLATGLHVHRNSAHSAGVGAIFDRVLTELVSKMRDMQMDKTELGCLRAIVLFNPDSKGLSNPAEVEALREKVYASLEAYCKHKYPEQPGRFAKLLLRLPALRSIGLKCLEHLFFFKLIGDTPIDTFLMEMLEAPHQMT
In short: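 Transient transfection of human HepG2 with multiple GAL4-UAS reporter constructs; 24 h compound exposure; total RNA isolated, reverse-transcribed, PCR-amplified, 6-FAM labelled, HpaI-cut, resolved by capillary electrophoresis. Positive-direction fit versus DMSO.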

Measured: AC50

Chain of Tumor necrosis factor (Homo sapiens) (P01375 whole entry, looked up): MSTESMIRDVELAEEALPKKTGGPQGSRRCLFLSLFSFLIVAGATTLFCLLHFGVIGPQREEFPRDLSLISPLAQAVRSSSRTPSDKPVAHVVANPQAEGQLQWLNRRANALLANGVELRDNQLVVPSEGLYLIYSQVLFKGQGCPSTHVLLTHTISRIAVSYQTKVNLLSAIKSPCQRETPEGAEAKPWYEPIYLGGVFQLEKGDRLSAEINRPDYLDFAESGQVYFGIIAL
Chain of E-selectin (Homo sapiens) (P16581 whole entry, looked up): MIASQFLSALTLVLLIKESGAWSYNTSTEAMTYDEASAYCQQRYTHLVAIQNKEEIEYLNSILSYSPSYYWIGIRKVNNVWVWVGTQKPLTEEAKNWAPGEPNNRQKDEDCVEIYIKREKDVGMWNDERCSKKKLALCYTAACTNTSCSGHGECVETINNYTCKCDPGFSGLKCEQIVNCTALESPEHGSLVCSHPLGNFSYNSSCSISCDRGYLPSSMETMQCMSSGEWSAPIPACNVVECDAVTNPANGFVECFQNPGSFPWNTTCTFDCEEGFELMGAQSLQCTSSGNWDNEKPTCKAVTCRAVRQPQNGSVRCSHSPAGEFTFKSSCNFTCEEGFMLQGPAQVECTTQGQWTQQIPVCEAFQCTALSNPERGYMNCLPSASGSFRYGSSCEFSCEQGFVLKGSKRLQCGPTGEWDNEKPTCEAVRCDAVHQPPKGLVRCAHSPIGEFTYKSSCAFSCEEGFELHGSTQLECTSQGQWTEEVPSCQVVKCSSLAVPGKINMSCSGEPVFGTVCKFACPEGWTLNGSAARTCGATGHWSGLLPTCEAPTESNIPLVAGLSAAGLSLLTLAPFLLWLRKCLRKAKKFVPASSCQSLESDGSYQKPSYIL

CCCCC(CC)COC(=O)C=Cc1ccc(OC)cc1 (stereo not given)
active: [2] 28.5 µM and 20 µM | [3] 31.7 µM and 32.3 µM | [4] 25.9 µM and 18.8 µM | [6] 23.5 µM and 36.7 µM | [7] 34.9 µM and 37.8 µM | [13] 3.97 µM and 6.38 µM | [14] 10.6 µM and 20 µM | [15] 15.4 µM and 23.4 µM
inactive: [1] | [5] | [8] | [9] | [10] | [11] | [12]

OC(C(F)(F)F)(C(F)(F)F)C(O)(C(F)(F)F)C(F)(F)F
active: [2] 34.1 µM and 21.9 µM | [3] 43.3 µM and 40.8 µM | [4] 23.3 µM and 22.9 µM | [5] 50.6 µM and 49.6 µM | [6] 30 µM and 21.4 µM | [7] 22.9 µM and 36.4 µM | [8] 21.2 µM and 20.9 µM | [9] 44.7 µM | [10] 22.7 µM | [12] 30 µM | [13] 6.98 µM and 8.04 µM | [15] 12.9 µM and 9.36 µM
inactive: [1] | [9] | [10] | [11] | [14]

C1CN(CCOCCN2CCOCC2)CCO1
inactive: [1] | [2] | [3] | [4] | [5] | [6] | [7] | [8] | [9] | [10] | [11] | [12] | [13] | [14] | [15]

CCCCCCOC(=O)CCCCCCCC(=O)OCCCCCC
inactive: [16] | [17] | [18]

CCC[Si](OC(C)=O)(OC(C)=O)OC(C)=O
inactive: [1] | [2] | [3] | [4] | [5] | [6] | [7] | [8] | [9] | [10] | [11] | [12] | [13] | [14] | [15]
active: [15] 327 nM

C[Si](C)(C)O[Si](C)(C)O[Si](C)(C)C
inactive: [19] | [18]

CCCC[N+]1(C)CCCC1
inactive: [20]

CC/C=C\CCO
inactive: [19] | [16] | [20]

Cc1c(C(N)=O)cc([N+](=O)[O-])cc1[N+](=O)[O-]
inactive: [1] | [2] | [3] | [4] | [5] | [6] | [7] | [8] | [9] | [10] | [11] | [12] | [13] | [14] | [15]
active: [12] 15.4 µM | [14] 149 nM

COc1cc(CNC(=O)CCCC/C=C/C(C)C)ccc1O
inactive: [1] | [2] | [3] | [4] | [5] | [6] | [7] | [9] | [10] | [11] | [12] | [13] | [14] | [15]
active: [8] 8.32 µM and 8.05 µM | [13] 27.7 µM

F[B-](F)(F)F
inactive: [16] | [20]

CN(C)N=Nc1ccccc1
inactive: [16] | [20] | [17]

CCCc1c(OCCCCc2nn[nH]n2)ccc(C(C)=O)c1O
active: [17] 20.4 µM
inactive: [19] | [16] | [20] | [18]
